ChEMBL document CHEMBL3988442, “University of Dundee, Small-Polar-MMV Screening Library” (2021)

biological target: AMP-activated protein kinase, AMPK (Homo sapiens) (UniProt P54646+O43741+P54619+Q9UGJ0+Q9Y478+Q13131+Q9UGI9); experiment: AMP-dependent Kinase enzyme assay. An in vitro enzyme assay that detects ADP turnover that is directly proportional to AMPK activity. This uses naive AMPK that is activated during the assay with MK-8722; type: functional; parameters: scale not given: direction of the effect not stated beside the values; conditions: 30 µM

Point of comparison: CCOC(=O)N(C)C1CCN(Cc2cnc3ccccn23)CC1, Percent Effect 0.795%. Against it:
- CCN(Cc1ccccn1)C1CCN(c2ccccc2)C1=O (stereo not given) — lower, -6.67%
- CN(CC(=O)NCC(F)(F)F)Cc1cccc2c1OCCO2 — higher, 3.65%
- Cc1cc(C)c2cc(C(=O)N3CCNC(=O)C3)[nH]c2c1 — higher, 1.52%
- Cc1occc1C(=O)N1CCCC(C2=Nc3ccccc3S(=O)(=O)N2)C1 (stereo not given) — higher, 14.4%
- Cc1nc(C)c(C(=O)N2CCCc3c(F)cccc32)o1 — lower, -0.713%
- CCSc1cc(C(=O)NC(C)c2cccc(N3CCOC3=O)c2)ccn1 (stereo not given) — higher, 7.17%
- O=C(NCCn1ccnc1-c1cc2n(n1)CCNC2)c1ccncc1 — higher, 1.13%
- O=S(=O)(NCCc1cn2ccccc2n1)N1CCOCC1 — higher, 3.56%
- O=C(CCCN1CCCCC1)NC(C(=O)O)c1cccc(F)c1 (stereo not given) — higher, 14.7%
- COCc1nn(Cc2ccc(Br)s2)c(=O)o1 — higher, 13.5%
- COc1ccc(Cn2c(Cc3c(C)n[nH]c3C)n[nH]c2=O)cc1 — lower, -5.3%
- CNC(=O)c1sc(C(NC(=O)c2ccccc2)C2CC2)nc1C (stereo not given) — lower, -1.61%
- CC(C)c1nc2n(n1)CC(NCc1cc3ccccc3o1)CC2 (stereo not given) — lower, 0.664%
- COc1ccc2c(c1)CCCN2C(=O)NC1CCCCNC1=O (stereo not given) — higher, 2.81%
- Cc1nn2cccnc2c1C(=O)NCc1ccnc(OCC2CC2)c1 — higher, 4.11%
- CCC1COCCN1C(=O)NCc1nccn1CC(C)C (stereo not given) — lower, -3.83%
- O=C(CC1CCCC1)NCCS(=O)(=O)N1CCN(c2ccccc2)CC1 — lower, -7.22%
- O=C(CCn1cnnn1)N1CCCC(CO)(CCCc2ccccc2)C1 (stereo not given) — lower, 0.115%
- CN1CCC(NC(=O)c2cc(Br)cc(Cl)c2O)C1=O (stereo not given) — higher, 11.8%
